These results are taken from PubChem BioAssay (Tox21).

Records with an inconclusive call do not appear. Entries that show only a call come without a potency. More than one record can exist for a structure, and the calls need not agree. Activity calls are given as the source filed them. Calls follow the shape of the dose curve; as a rule, active = well fitted activation curve with a large enough effect in the signal ratio in the repeat runs (not every such curve was filed as active); inconclusive = weak or mixed curves; inactive = flat fitted curve, though single readings scatter; the % refers to the signal ratio.
Potency is read from the fitted curve at half-maximal effect.

The nature of this assay: qHTS assay to identify small molecule agonists of H2AX (AID 1224845). To be noted: CHO-K1 phospho-H2AX Ser139 HTRF, 3 h; series mostly up to 154 µM. An excerpt: National Center for Advancing Translational Sciences [NCATS]
NIH Chemical Genomics Center [NCGC]
U.S. Environmental Protection Agency [EPA]
National Institutes of Environmental Health Sciences [NIEHS]
National Toxicology Program [NTP]
U.S. Food and Drug Administration [FDA]
HTRF phospho-H2AX (Ser139) assay (Cisbio Bioassays, US) enables the quantitative detection of the histone variant H2AX when phosphorylated on serine 139. When double-stranded DNA breaks, either by ionizing radiation or endogenous physiological processes, H2AX becomes phosphorylated at Ser139. This phospho-Ser139 serves as a sensitive biomarker for the detection of such breaks, localizing the site of DNA repair. So, HTRF phospho-H2AX Ser139 is a pertinent assay to study genome stability, the cell cycle, DNA repair, and it serves as a biomarker for cancer, and to understand aging. Wild type CHO-K1 cells were used to identify the inducers of Phospho-H2AX Ser 139 from the Tox21 10K compound collections.
Tox21 Assay Protocol Summary:
The CHO-K1 cells suspended in culture medium containing 10% FBS were dispensed at 1000 cells/ 3 ul/well in 1536-well white wall/solid bottom plates (Greiner Bio-One North America, NC) using a Multidrop Combi (Thermo Fisher Scientific Inc., Waltham, MA). After the assay plates were incubated at 37C overnight, 23 nl of compounds at 15 concentrations (from 5-48 columns) or positive control (from 1 to 4 columns) were transferred to the assay plates using a Pintool station (Wako, San Diego, CA) into each well resulting in a final DMSO concentration of 0.76%. After 3hr incubation at 37C, 1 uL/well Supplemented Lysis buffer (diluted 100 fold blocking reagent in lysis buffer) (HTRF Phospho-H2A.X (S139) Assay kit from Cisbio US Inc., Bedford, MA) was added using a Flying Reagent Dispenser (FRD) (Aurora Discovery, CA). After 10sec spin at 1000 rpm in a plate centrifuge, the assay plates were incubated at room temperature for 30 min. Then followed by the addition of 1 uL/well detection buffer (containing a mixture of two antibodies, one labeled with cryptate, Anti pH2AX (S139)-K and another labeled with d2, Anti H2AX-d2) using FRD. After incubation at room temperature for 24 hr, the time resolved fluorescence at excitation 320 nm and emissions at 665 nm and 620 nm was measured using an Envision plate reader (PerkinElmer, Waltham, MA).
As to `C=C(C)CCl`, the Potency result was “inactive”.

As for `BrCCBr`, the Potency result was “inactive”.

For the molecule `C#CC(C)(C)NC(=O)c1cc(Cl)cc(Cl)c1`, the Potency result is “inactive”.

`OC(O)C(Cl)(Cl)Cl`: the Potency entry was “inactive”.

As for `O=S(=O)(c1ccc(O)cc1)c1ccc(O)cc1`, the Potency entry is “inactive”.

On to `CCOC(=O)c1ccccc1C(=O)OCC`, for which the Potency entry was “inactive”.

Turning to `O=S(=O)(c1ccc(Cl)cc1)c1cc(Cl)c(Cl)cc1Cl`, the Potency entry is “inactive”.

For the molecule `CCC12COCN1COC2`, the Potency entry was “inactive”.

In the case of `Cc1ccccc1O`, the Potency entry was “inactive”.

Turning to `Clc1ccc(Cl)cc1`, the Potency entry was “inactive”.

Take `C1CN2CCN1CC2`: the Potency entry is “inactive”.

Regarding `Cn1cc(-c2ccccc2)c(=O)c(-c2cccc(C(F)(F)F)c2)c1`, the Potency entry is “inactive”.

On to `c1ccc2c(c1)oc1ccccc12`, for which the Potency result was “inactive”.

Turning to `Clc1cccc(Cl)c1Cl`, the Potency result was “inactive”.

`C=CCO`: the Potency result was “inactive”.

As for `CCOP(=S)(OCC)Oc1cnc2ccccc2n1`, the Potency result was “inactive”.

Turning to `CCCCCCCCCl`, the Potency result was “inactive”.

`C#CCN(C)[C@H](C)Cc1ccccc1`: the Potency entry was “inactive”.

`CC(C)C#N`: the Potency result is “inactive”.

Consider `CC(C)(Cl)Cl`, for which the Potency entry was “inactive”.

For `Cc1ccc([N+](=O)[O-])cc1C`, the Potency entry was “inactive”.

For `CCCCOC(=O)c1ccccc1C(=O)OCCCC`, the Potency entry was “inactive”.

Take `CCCCCOC(=O)c1ccccc1C(=O)OCCCCC`: the Potency entry is “inactive”.

Turning to `O=c1[nH]c2ccccc2c(=O)o1`, the Potency result is “inactive”.

`CCc1cccc(C)c1N(C(=O)CCl)C(C)COC` (stereo not given): the Potency result is “inactive”.

Take `C[C@]12CC[C@H]3[C@@H](CC[C@@]45O[C@@H]4C(O)=C(C#N)C[C@]35C)[C@@H]1CC[C@@H]2O`: the Potency entry was “inactive”.

As for `NCC(O)c1ccc(O)cc1` (stereo not given), the Potency result was “inactive”.

For the molecule `COP(N)(=O)SC` (stereo not given), the Potency result was “inactive”.

As to `O=C(NC(=O)c1c(F)cccc1F)Nc1cc(Cl)c(OC(F)(F)C(F)C(F)(F)F)cc1Cl` (stereo not given), the Potency result was “inactive”.

For `CC1C=[C-]C=C1.[C-]#[O+].[C-]#[O+].[C-]#[O+].[Mn]`, the Potency result was “inactive”.

As to `Cc1[nH]c(=O)n(C(C)(C)C)c(=O)c1Cl`, the Potency entry is “inactive”.

Take `CC(C)(C)OOC(C)(C)C`: the Potency entry is “inactive”.

As for `C=CC(N)=O`, the Potency entry was “inactive”.

`CCOP(=S)(OCC)SCCSCC`: the Potency entry was “inactive”.

Regarding `CC(C)N1C(=O)c2ccccc2NS1(=O)=O`, the Potency entry is “inactive”.

`CN(C)[C@@H]1C(=O)C(C(N)=O)=C(O)[C@@]2(O)C(=O)C3=C(O)c4c(O)cccc4[C@@](C)(O)[C@H]3C[C@@H]12`: the Potency entry was “inactive”.

As for `CCC[N+](=O)[O-]`, the Potency was 5.56 µM (active) and inactive.

Take `CC1OC(C)OC(C)O1` (stereo not given): the Potency result was “inactive”.

For the molecule `CC(Br)C(=O)O` (stereo not given), the Potency entry is “inactive”.

As for `COC(=O)NC(=S)Nc1ccccc1NC(=S)NC(=O)OC`, the Potency entry is “inactive”.
